# Tb PYK inh – qHTS of Trypanosoma Brucei Inhibitors; TbPYK enzyme, Kinase-Glo Plus ATP luminescence, 45 min; 0.12% of 410,000 active; Potency, µM (series often up to 76.8 µM), for inactives: top-dose activity, negative = inhibition, actives largely listed as inhibitors; pyruvate kinase (Trypanosoma brucei), Q57TT1; also: nearly all actives have a fitted effect of over 50% in size
#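 Quantitative HTS: titrated library compounds versus trypanosomal pyruvate kinase in TEA buffer (pH 7.2) containing KCl, MgCl2, BSA and Tween-20. Reactions were initiated with ADP, 130 uM final. Kinase-Glo Plus luminescence was read after 45 min at RT.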
# LmPK inhibitor – qHTS Assay for Inhibitors of Leishmania Mexicana Pyruvate Kinase (LmPK). AID 1721, 2009. Potency, µM (highest dose often 57.5 µM), for inactives: top-dose activity change, negative = inhibition, usual class: inhibitors. Q27686. 0.37% of 290,000 active. purified LmPK, Kinase-Glo ATP luminescence, 1 h
# Target sequence (Q27686 whole entry, looked up): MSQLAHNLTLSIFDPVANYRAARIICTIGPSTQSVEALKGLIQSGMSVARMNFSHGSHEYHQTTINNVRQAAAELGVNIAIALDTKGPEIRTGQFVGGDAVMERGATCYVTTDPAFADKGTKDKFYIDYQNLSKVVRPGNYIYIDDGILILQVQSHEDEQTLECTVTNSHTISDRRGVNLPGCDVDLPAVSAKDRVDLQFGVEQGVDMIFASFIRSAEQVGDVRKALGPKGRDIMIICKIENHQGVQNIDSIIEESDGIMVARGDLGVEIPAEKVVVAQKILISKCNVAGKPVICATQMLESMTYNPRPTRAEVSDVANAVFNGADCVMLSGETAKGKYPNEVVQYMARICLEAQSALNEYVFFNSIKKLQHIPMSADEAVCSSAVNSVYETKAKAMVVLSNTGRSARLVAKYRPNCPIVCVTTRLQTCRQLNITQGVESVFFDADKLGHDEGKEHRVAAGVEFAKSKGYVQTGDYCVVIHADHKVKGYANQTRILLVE
#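 qHTS format; LmPK 0.1 nM; substrates PEP 0.5 mM and ADP 0.1 mM. One-hour room-temperature incubation, then coupled luciferase luminescence; 0.5 nM enzyme wells mark activation.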
# RE007 growth inh – qHTS Assay for Inhibitors of the HIV-1 protein Vpr; 0.21% of 360,000 active; S. pombe RE007 Vpr strain, BacTiter-Glo ATP luminescence, 24 h; Potency, µM (highest dose often 92.2 µM), inactives show top-dose activity change, negative = less growth, actives largely listed as inhibitors; active = well fitted falling curve with a large enough effect; inconclusive = small, poorly fitted or top-dose-only effect; inactive = no such curve, though single readings can be large or run the other way; also: nearly all actives have a fitted effect of over 50% in size
#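 Fission yeast strain RE007, carrying one chromosomally integrated HIV-1 vpr copy, was seeded at OD 0.01 in PMG+AL medium with 23 nL pinned compound. After 24 h at 30 °C and 99% humidity, viability was read by BacTiter-Glo luminescence.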
# Vaccinia mCherry – qHTS for Stage-Specific Inhibitors of Vaccinia Orthopoxvirus: mCherry Reporter Primary qHTS | 0.63% of 310,000 active | AID 720579, 2013 | Vaccinia virus mCherry reporter infection, fluorescence | Potency, µM (titrated, usually from 36.5 µM), without a hit: top-dose activity change, negative = inhibition, most hits filed as inhibitors; calls by dose curve; tested in A549 cells; also: nearly all actives have a fitted effect of over 35% in size
# AMA1-RON2 inh – qHTS for Inhibitors of AMA1-RON; Towards Development of Antimalarial Drug Lead: Primary Screen; AlphaScreen AMA1-biotinylated RON2 peptide binding; Plasmodium falciparum AMA1 (3D7) - RON2 peptide interaction; AID 720542, 2013; 0.2% of 360,000 active; Potency, µM (series often up to 58.2 µM), for the others: at the highest dose activity change, negative = inhibition, hits mostly inhibitors;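 also: 0% = vehicle wells and -100% = peptide control; nearly all actives have a fitted effect of over 45% in size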
#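 AMA1 (3D7) with his tag at 25 nM final met compounds first, then biotinylated RON2 peptide at 25 nM; detection used donor plus acceptor beads, 10 µg/mL apiece, read by AlphaScreen after 30 min at room temperature.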
# VACV Venus inh – qHTS for Stage-Specific Inhibitors of Vaccinia Orthopoxvirus: Venus Reporter Primary qHTS. AID 720580, 2013. Vaccinia virus Venus reporter expression, fluorescence. Potency, µM (highest dose often 36.5 µM), for inactives: top-dose activity change, negative = inhibition, most hits filed as inhibitors. 0.46% of 330,000 active; calls by dose curve; tested in A549 cells; also: nearly all actives have a fitted effect of over 30% in size
# * hit, by the source's call; i = inactive; ? = inconclusive; · = no result given; [ ] = dose if it differs, or a comment. Hits are enriched below; roughly 1.3% of the tested compounds scored in any of these assays. Unless noted, calls follow the shape of the dose curve; as a rule, active = well fitted curve in the direction sought with a large enough effect; inconclusive = small, poorly fitted or top-dose-only effect, or another doubt; inactive = no such curve, though single readings can be large; an effect the other way counts as inactive or inconclusive. Unless noted, % is scaled to controls: 0 for no effect and ±100 for the full control effect; potency is read from the fitted curve at half-maximal effect.
SMILES,Tb PYK inh,LmPK inhibitor,RE007 growth inh,Vaccinia mCherry,AMA1-RON2 inh,VACV Venus inh
COc1ccc(CN(C(=O)CSc2nnc(-c3c[nH]c4ccccc34)o2)c2ccc(F)cc2)cc1OC,4%,5%,-17%,10µM*,-22%,10µM*
COc1ccc(-c2cc3nc(-c4ccccc4)cc(N4CCC(O)CC4)n3n2)cc1,-20%,0%,-20%,-19%,27%,-27%
CCN(CC)C(=O)[C@H]1C[C@H](CC(=O)NC/C=C(\C)CCC=C(C)C)C(=O)N2CCc3c([nH]c4cc(-c5ccco5)ccc34)[C@]12C,-2%,·,26%,?,?,13µM*
Cc1cc(=O)[nH]c(SCC(=O)Nc2nc(-c3ccccc3)cs2)n1,-17%,3%,?,-8%,-1%,11%
CCCCn1c(-c2ccc(C(C)(C)C)cc2)nc2cc3[nH]c(=O)c(C(C)C)nc3cc21,-7%,2%,8%,10µM*,45%,?
CCCc1cc(-c2n[nH]c(=S)n2CC)cs1,8.9µM*,?,7%,-15%,79%,-10%
O=C(Cn1cc2ccccc2n1)N1CCOc2ccc(C(O)C3CCCCC3)cc2C1 (centres undefined),·,·,·,-21%,·,-8%
O=c1c(Br)ccc(Br)cc1Br,-16%,·,2.2µM*,?,-2%,?
O=C1Cc2c([nH]c3ccc([N+](=O)[O-])cc23)-c2ccccc2N1,-2%,·,0%,1.3µM*,-5%,?
Cc1ccc(NC(=O)Cn2c(O)c(N=NC(N)=S)c3ccccc32)cc1,-1%,-3%,33%,?,38%,0.28µM*
COc1ccccc1-c1ccnc(-n2ncc(C(=O)NCCc3ccccn3)c2C)n1,·,·,·,?,·,-15%
Cc1cc(C)nc(N/N=C/C=C/c2ccccc2)n1,-5%,0%,-1%,-8%,26%,-2%
CCN(CC)S(=O)(=O)c1ccc2oc(SCC(=O)Nc3cc(C)on3)nc2c1,-14%,·,17%,10µM*,35%,?
Nc1cc(C2CCCC2)nn1-c1ccccc1,-9%,14µM*,-21%,·,-5%,-17%
COc1ccc(/C=C/C(=O)c2c(C)cc(C)[nH]c2=O)c2ccccc12,-5%,-1%,-8%,8.9µM*,-6%,?
O=C(CCN1CCc2ccccc2CC1)c1ccc2c(c1)OCCO2,?,-6%,7.1µM*,·,-13%,·
CC(=NNC(=O)c1ccncc1)c1ccccc1O,1%,·,10%,1.1µM*,63%,?
O=C1c2ccccc2-c2nc3ccccc3cc21,-4%,?,7%,4%,-2%,-8%
CCOc1ccc(N2C(=O)CC(Sc3nc(C)cc(C)n3)C2=O)cc1 (centres undefined),4%,-2%,-20%,-11%,-1%,-14%
COc1ccc(CNC(=O)c2cnn(-c3nccc(-c4ccco4)n3)c2C)cc1OC,·,·,·,?,·,-14%
CCOc1cc(CNCCc2c[nH]c3ccccc23)cc(Cl)c1OCC,-4%,-1%,3%,?,?,11µM*
O=C(c1cn(C2CCCN(Cc3cccc(Oc4ccccc4)c3)C2)nn1)N1CCCC1 (centres undefined),·,·,·,-4%,·,-17%
Cc1ccc(NCCC(=O)c2cccs2)cc1,1%,-3%,?,·,-24%,·
O=C(NCC1Cc2cccc(-c3ncccn3)c2O1)C1CCCO1 (centres undefined),·,·,·,-18%,·,-9%
O=C(N/N=C\c1ccc2c(c1)OCO2)c1ccco1,-22%,14µM*,-27%,i,11%,-12%
SMILES,Tb PYK inh,LmPK inhibitor,RE007 growth inh,Vaccinia mCherry,AMA1-RON2 inh,VACV Venus inh
Cc1nnc(SCC(=O)Nc2nc(-c3ccc(F)cc3)cs2)[nH]c1=O,-4%,0%,5%,13µM*,-8%,?
c1ccc(CNc2c3ccccc3nc3ccccc23)cc1,6%,1%,-11%,?,-2%,11µM*
COC(=O)c1c(C)oc2ccc(N(C(=O)c3ccncc3)S(=O)(=O)c3ccc(C)cc3)cc12,-2%,-1%,3%,10µM*,-3%,?
Brc1cc(Br)c[n+](CCc2ccccc2)c1,·,·,·,0%,·,-9%
O=C(CCN1CCN(C(c2ccccc2)c2ccccc2)CC1)N/N=C/c1ccc(O)cc1,-3%,1%,14%,-9%,0%,-10%
CCOc1ccc(OCCN2CCCCC2)cc1,29%,-6%,17%,-15%,-26%,-8%
CC(=O)c1ccc(C(=O)N2CCc3c(cnc(C)c3CNC(=O)c3ccc4c(c3)OCO4)C2)s1,·,·,·,-3%,·,-6%
NC(=O)NN=C1c2cc(S(=O)(=O)N3CCOCC3)ccc2-c2ccc(S(=O)(=O)N3CCOCC3)cc21,·,·,·,-1%,·,-18%
COc1ccc(C(=O)NNC(=S)NC(=O)c2ccco2)cc1,-10%,2%,6%,·,53%,·
COc1nn(-c2ccccc2)c(=O)c(Cl)c1Cl,1%,-5%,?,?,-19%,28µM*
OC[C@H]1O[C@@H](n2cnc3c2NC=NC[C@@H]3O)C[C@H]1O,0%,·,·,·,·,·
COc1ccc2nc(-c3cccc(N)c3)[nH]c2c1,-7%,22µM*,-9%,·,-8%,-25%
Cc1ccc(Nc2c(-c3ccccn3)nc3cccc(C)n23)cc1,0%,10%,?,13µM*,-84%,-21%
O=C(NCc1ccccc1)C(=O)NCC1OCCN1S(=O)(=O)c1ccc([N+](=O)[O-])cc1 (centres undefined),-1%,2%,-5%,10µM*,-6%,?
COC(=O)[C@@H]1CCCN1C(=O)c1cnn(-c2ncc3c(n2)-c2ccccc2CCC3)c1C1CC1,·,·,·,-5%,·,-3%
CC(C)[C@H](NC(=O)c1ccccc1Cl)C(=O)Nc1nc(-c2ccccn2)cs1,-5%,-7%,7%,?,30%,?
COc1ccc2ccccc2c1/C=N/O,7%,-1%,-14%,·,-1%,·
Nc1nonc1C(=O)NCCN=Cc1cc(Cc2ccccc2)cc(Br)c1O,5%,-6%,16µM*,·,7%,·

# Assay outcomes: PubChem, National Center for Advancing Translational Sciences (NCATS)
